Results published in PubChem BioAssay (Tox21).
Where “and” joins values, the source holds several entries; their conditions need not be identical. Equal values may be shown once. Results filed as inconclusive are left out. A call without a number means that no potency is given here. Calls of active or inactive are those of the source. Calls follow the shape of the dose curve; as a rule, active = well fitted cell-killing curve with a large enough effect in the repeat runs; inconclusive = weak or mixed curves; inactive = no such curve, though single readings can be large or run the other way.

Experiment: qHTS assay to identify small molecule agonists of the peroxisome proliferator-activated receptor delta (PPARd) signaling pathway - cell viability counter screen (AID 743211); also: nearly all actives have a fitted effect of over 55% in size
Details: PPARd-bla HEK293H viability, CellTiter-Glo luminescence, 17 h; series mostly up to 62.6 µM
Outline: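 Following 5 h plating at 37 C and 5% CO2, PPARd UAS-bla HEK293H cells took up test compounds for 17 h. Viability was quantified by luminescence 30 min after CellTiter-Glo addition at room temperature.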
Potency is read from the fitted curve at half-maximal effect.

Structure (SMILES) | Potency
OC(CCl)CCl | inactive
CN(C)CCC=C1c2ccccc2CCc2ccccc21 | 43.7 µM (active) and 38.9 µM (active) and 29.8 µM (active)
NC=O | inactive
O=CCc1ccccc1 | inactive
CCCCOCCOCCOCCO | inactive
CCOCCOCCO | inactive
CCC(C)(O)CCCC(C)C (stereo unspecified) | inactive
O=P(O)(O)O | inactive
CCCCNS(=O)(=O)c1ccccc1 | inactive
Cc1ccc(C)c(O)c1C | inactive
Cc1[nH]c(=O)c(C#N)cc1-c1ccncc1 | inactive
CNCCCC12CCC(c3ccccc31)c1ccccc12 | 17.4 µM (active) and 29.8 µM (active)
Cc1cccc(C(=O)O)c1 | inactive
Nc1ncn([C@@H]2O[C@H](CO)[C@@H](O)[C@H]2O)c(=O)n1 | inactive
OC1CCCCCCCCCCC1 | inactive
c1ccncc1 | inactive
Nc1ncnc2nc[nH]c12 | inactive
CC(C(=O)O)c1cccc(C(=O)c2ccccc2)c1 (stereo unspecified) | inactive
Cc1c(C(N)=O)cc([N+](=O)[O-])cc1[N+](=O)[O-] | inactive
CC(C)OC=O | inactive
O=[N+]([O-])c1ccc2c(c1)Cc1ccccc1-2 | inactive
Cc1c(OCC(F)(F)F)ccnc1CS(=O)c1nc2ccccc2[nH]1 (stereo unspecified) | inactive
CC(C)OC(=O)C(C)(C)Oc1ccc(C(=O)c2ccc(Cl)cc2)cc1 | 54.9 µM (active)
c1ccc2c(c1)c1cccc3ccc4cccc2c4c31 | inactive
O=Cc1ccccc1O | inactive
C[C@]12CC[C@H]3[C@@H](CCC4=CC(=O)CC[C@@]43C)[C@@H]1CC[C@@H]2C(=O)CO | inactive
